Data taken from PubChem BioAssay (NCI).
This is part of a sample that, as a whole, favours compounds with a hit. Of some 83,000 tested, about 20% had one in any assay.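 Treatment: one concentration, 48 hours, 96-well format. Scoring: percent growth, with anything below 10 considered active.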 Calls of active or inactive are those of the source.

How the values were obtained:
Assay in all cases: NCI-60 one-dose screen, 48 h (100 = growth as untreated, 0 = no growth, -100 = all killed)
Details in all cases: 10 µM unless noted
HCT-15 colon = system: HCT-15 colon
HT29 colon = system: HT29 colon
SNB-75 CNS = system: SNB-75 CNS
SNB-19 CNS = system: SNB-19 CNS
U251 CNS = system: U251 CNS
PC-3 prostate = system: PC-3 prostate
SK-MEL-5 melanoma = system: SK-MEL-5 melanoma
UACC-62 melanoma = system: UACC-62 melanoma
LOX IMVI melanoma = system: LOX IMVI melanoma
SK-MEL-28 melanoma = system: SK-MEL-28 melanoma
SK-MEL-2 melanoma = system: SK-MEL-2 melanoma
SN12C renal = system: SN12C renal
UO-31 renal = system: UO-31 renal
ACHN renal = system: ACHN renal
CAKI-1 renal = system: CAKI-1 renal
A498 renal = system: A498 renal
CCRF-CEM leukemia = system: CCRF-CEM leukemia
MOLT-4 leukemia = system: MOLT-4 leukemia
TK-10 renal = system: TK-10 renal

Measured: growth

COc1cccc(C2CC(=O)Nc3c2c(C)nn3-c2nc3ccccc3[nH]2)c1OC (stereo unspecified)
inactive: HCT-15 colon 59.4% | HT29 colon 86.6% | SNB-75 CNS 74.8% | SNB-19 CNS 87.1% | U251 CNS 63.6% | PC-3 prostate 62.8% | SK-MEL-5 melanoma 60.1% | UACC-62 melanoma 51.3% | LOX IMVI melanoma 54.2% | SK-MEL-28 melanoma 79.5% | SK-MEL-2 melanoma 72.7% | SN12C renal 75.5% | UO-31 renal 73.1% | ACHN renal 56.5% | CAKI-1 renal 80.6%
active: A498 renal -5.31% | CCRF-CEM leukemia 8.46% | MOLT-4 leukemia -31%

Cc1ccc(S(=O)(=O)NCCCNc2nccc(-c3c(-c4ccccc4)nc4sccn34)n2)cc1
inactive: HCT-15 colon 47% | HT29 colon 18.5% | SNB-75 CNS 48.4% | SNB-19 CNS 75.4% | U251 CNS 63.1% | PC-3 prostate 30.9% | SK-MEL-5 melanoma 45% | UACC-62 melanoma 36.5% | LOX IMVI melanoma 32.6% | SK-MEL-28 melanoma 78.5% | SK-MEL-2 melanoma 82.9% | SN12C renal 48.1% | UO-31 renal 33.9% | TK-10 renal 85.8% | ACHN renal 37.7% | CCRF-CEM leukemia 18.5% | MOLT-4 leukemia 43.5%

COc1ccc(C(=O)c2cc(OC)c(OC)c(OC)c2)cc1/C=C/C(=O)c1ccc(OC)c(OC)c1
active: HT29 colon 9.61% | CCRF-CEM leukemia 6.83%
inactive: HCT-15 colon 12.8% | SNB-75 CNS 22.9% | SNB-19 CNS 33.2% | U251 CNS 25.5% | PC-3 prostate 33.9% | SK-MEL-5 melanoma 21.5% | UACC-62 melanoma 24.8% | LOX IMVI melanoma 10.9% | SK-MEL-28 melanoma 21.8% | SK-MEL-2 melanoma 20.9% | SN12C renal 42.3% | UO-31 renal 26.3% | TK-10 renal 63.8% | ACHN renal 20.4% | A498 renal 74.1% | MOLT-4 leukemia 12.8%

COc1ccc(Cn2cc(COc3cc(/C=C/C(=O)c4cc(OC)c(OC)c(OC)c4)ccc3OC)nn2)cc1
active: CCRF-CEM leukemia 2.56%
inactive: HCT-15 colon 38.5% | HT29 colon 13% | SNB-75 CNS 59.8% | SNB-19 CNS 82.6% | U251 CNS 44.6% | PC-3 prostate 44.5% | SK-MEL-5 melanoma 80.2% | UACC-62 melanoma 70.1% | LOX IMVI melanoma 36.4% | SK-MEL-28 melanoma 84.6% | SK-MEL-2 melanoma 87.1% | SN12C renal 51% | UO-31 renal 37.8% | ACHN renal 64.6% | CAKI-1 renal 17.5% | A498 renal 81.4% | MOLT-4 leukemia 82.3%

O=C(c1ccncc1)N1N=C(c2ccc(Cl)cc2)CC1c1c[nH]c2ccccc12 (stereo unspecified)
inactive: HCT-15 colon 93.6% | HT29 colon 101% | SNB-75 CNS 82.4% | SNB-19 CNS 105% | U251 CNS 93.4% | PC-3 prostate 82.8% | SK-MEL-5 melanoma 93.3% | UACC-62 melanoma 90.5% | LOX IMVI melanoma 86.9% | SK-MEL-28 melanoma 107% | SK-MEL-2 melanoma 83% | SN12C renal 92.9% | UO-31 renal 45.2% | TK-10 renal 107% | CAKI-1 renal 90.2% | A498 renal 80.5% | CCRF-CEM leukemia 56.7% | MOLT-4 leukemia 75.1%

O=C1Nc2ccc(Br)cc2C1=N/C=c1\[nH]c(=O)/c(=C/c2ccc(Cl)cc2)s1
inactive: HCT-15 colon 90.3% | HT29 colon 97.9% | SNB-75 CNS 93.9% | SNB-19 CNS 94% | U251 CNS 83.7% | PC-3 prostate 92% | SK-MEL-5 melanoma 99.1% | UACC-62 melanoma 91.2% | LOX IMVI melanoma 103% | SK-MEL-28 melanoma 105% | SK-MEL-2 melanoma 99.7% | SN12C renal 102% | UO-31 renal 85.2% | TK-10 renal 101% | A498 renal 94.5% | CCRF-CEM leukemia 87.9% | MOLT-4 leukemia 90.9%

N#CC1=C(N)OC2=C(C(=O)CCC2)C1c1ccco1 (stereo unspecified)
inactive: HCT-15 colon 104% | HT29 colon 109% | SNB-75 CNS 95.7% | SNB-19 CNS 98.3% | U251 CNS 99.3% | PC-3 prostate 102% | SK-MEL-5 melanoma 101% | UACC-62 melanoma 112% | LOX IMVI melanoma 96.4% | SK-MEL-28 melanoma 111% | SK-MEL-2 melanoma 97.8% | SN12C renal 107% | UO-31 renal 79.3% | TK-10 renal 96.4% | CAKI-1 renal 93% | A498 renal 112% | CCRF-CEM leukemia 107% | MOLT-4 leukemia 97.9%

COc1ccc(/C=C/C(=O)c2cc(OC)c(OC)c(OC)c2)cc1OCc1cn(Cc2ccc(F)cc2)nn1
inactive: HCT-15 colon 23.8% | SNB-75 CNS 27.5% | SNB-19 CNS 78.4% | U251 CNS 19.3% | PC-3 prostate 35.1% | SK-MEL-5 melanoma 80.8% | UACC-62 melanoma 64.4% | LOX IMVI melanoma 13.3% | SK-MEL-28 melanoma 87.3% | SK-MEL-2 melanoma 90% | SN12C renal 29.2% | UO-31 renal 30.8% | ACHN renal 57.9% | A498 renal 78.7% | MOLT-4 leukemia 58.1%
active: HT29 colon 4.82% | CAKI-1 renal 4.33% | CCRF-CEM leukemia 0.459%

Cc1nc(Nc2cccnc2)sc1C(=O)/C=C/c1ccc(Cl)cc1
active: HT29 colon 6.4% | SNB-75 CNS -1.63% | U251 CNS 3.86% | LOX IMVI melanoma 0.346% | SN12C renal 7.95% | TK-10 renal 8.61% | CCRF-CEM leukemia 1.72%
inactive: HCT-15 colon 15% | SNB-19 CNS 14.2% | PC-3 prostate 29.4% | SK-MEL-5 melanoma 73.1% | UACC-62 melanoma 36.1% | SK-MEL-28 melanoma 77.8% | SK-MEL-2 melanoma 82.6% | UO-31 renal 25.3% | CAKI-1 renal 47.1% | MOLT-4 leukemia 53%

Cc1cc(C)c(S(=O)(=O)N2CCN(c3cc4c(cc3F)c(=O)c(C(=O)O)cn4C3CC3)CC2)c(C)c1
inactive: HCT-15 colon 55.1% | HT29 colon 28.3% | SNB-75 CNS 36.6% | SNB-19 CNS 66.3% | U251 CNS 19.7% | PC-3 prostate 67.9% | SK-MEL-5 melanoma 54.9% | UACC-62 melanoma 76.6% | LOX IMVI melanoma 29.6% | SK-MEL-28 melanoma 69.1% | SK-MEL-2 melanoma 90.5% | SN12C renal 13.9% | UO-31 renal 16.1% | TK-10 renal 86.5% | ACHN renal 51.3% | A498 renal 63% | CCRF-CEM leukemia 37.3% | MOLT-4 leukemia 61%

COc1cc2c3c(c(=O)oc2cc1OS(=O)(=O)c1ccc(C(F)(F)F)cc1)CCCCC3
active: SNB-75 CNS 8.09%
inactive: HCT-15 colon 79.2% | HT29 colon 78.8% | SNB-19 CNS 76.7% | U251 CNS 82.1% | PC-3 prostate 68.1% | SK-MEL-5 melanoma 69.5% | UACC-62 melanoma 68.1% | LOX IMVI melanoma 93.5% | SK-MEL-28 melanoma 76.3% | SK-MEL-2 melanoma 90.5% | SN12C renal 89.7% | UO-31 renal 92.6% | TK-10 renal 122% | ACHN renal 72.5% | A498 renal 86.3% | CCRF-CEM leukemia 90.2% | MOLT-4 leukemia 95.9%

O=C(CNC1CCCCC1)Nc1ccc(-c2nc3ccccc3s2)cc1
inactive: HCT-15 colon 62.9% | HT29 colon 62.3% | SNB-75 CNS 67.3% | SNB-19 CNS 91% | U251 CNS 65.1% | PC-3 prostate 79.7% | SK-MEL-5 melanoma 90.8% | UACC-62 melanoma 96.2% | LOX IMVI melanoma 73.9% | SK-MEL-28 melanoma 95.2% | SK-MEL-2 melanoma 105% | SN12C renal 86.7% | UO-31 renal 56.5% | TK-10 renal 103% | CAKI-1 renal 86% | CCRF-CEM leukemia 77.3% | MOLT-4 leukemia 54.1%

C=C1C(=O)O[C@H]2[C@H](O)[C@@H](C)CCC/C(C)=C/CC[C@@]3(C)O[C@@H]3C[C@@H]12
inactive: HCT-15 colon 96.3% | HT29 colon 99.6% | SNB-75 CNS 75.7% | SNB-19 CNS 88% | U251 CNS 97.3% | PC-3 prostate 46.5% | SK-MEL-5 melanoma 91.5% | UACC-62 melanoma 89% | LOX IMVI melanoma 92% | SK-MEL-28 melanoma 95.1% | SK-MEL-2 melanoma 90.4% | SN12C renal 91.2% | UO-31 renal 77.4% | TK-10 renal 81% | CAKI-1 renal 74.8% | A498 renal 91.8% | CCRF-CEM leukemia 79.5% | MOLT-4 leukemia 78.6%

Cc1cc2c(c(=O)o1)C(c1ccc(OC(=O)N3CCOCC3)cc1)C(C#N)=C(N)O2 (stereo unspecified)
inactive: HCT-15 colon 101% | HT29 colon 104% | SNB-75 CNS 95.6% | SNB-19 CNS 101% | U251 CNS 100% | PC-3 prostate 103% | SK-MEL-5 melanoma 103% | UACC-62 melanoma 108% | LOX IMVI melanoma 96.4% | SK-MEL-28 melanoma 110% | SK-MEL-2 melanoma 91.3% | SN12C renal 108% | UO-31 renal 90.2% | TK-10 renal 95.6% | CAKI-1 renal 95.2% | A498 renal 106% | CCRF-CEM leukemia 111% | MOLT-4 leukemia 98.3%

CCCCCc1c(C)[nH]c(/C=c2\[nH]/c(=C3/C=c4ccccc4=N3)cc2OC)c1C
active: HCT-15 colon -29.8% | HT29 colon -13.4% | SNB-75 CNS -22.6% | U251 CNS -95.1% | PC-3 prostate -6.91% | SK-MEL-5 melanoma -98.7% | UACC-62 melanoma -78.9% | LOX IMVI melanoma -85.2% | SK-MEL-28 melanoma -60.2% | SK-MEL-2 melanoma -73.9% | SN12C renal -51.4% | UO-31 renal -89.7% | TK-10 renal -47% | ACHN renal -78.3% | A498 renal -29.4% | CCRF-CEM leukemia -19% | MOLT-4 leukemia -23.1%
inactive: SNB-19 CNS 10.5%

COc1ccc(NC(=O)CSc2nc3ccc(Cl)cc3c(=O)n2-c2ccccc2C(F)(F)F)c(OC)c1OC
inactive: HCT-15 colon 97.8% | HT29 colon 97.3% | SNB-19 CNS 68.1% | U251 CNS 58% | PC-3 prostate 75.1% | SK-MEL-5 melanoma 89.7% | UACC-62 melanoma 68.7% | LOX IMVI melanoma 88% | SK-MEL-28 melanoma 92.1% | SK-MEL-2 melanoma 53.3% | SN12C renal 80.1% | UO-31 renal 77.6% | ACHN renal 61.2% | CAKI-1 renal 78.4% | A498 renal 78.3% | CCRF-CEM leukemia 33.7% | MOLT-4 leukemia 106%
active: SNB-75 CNS -17.3%

O=C(CCC(=O)OC1CCCC1)OC1CCCC1
inactive: HCT-15 colon 93.6% | HT29 colon 98.3% | SNB-75 CNS 77.3% | SNB-19 CNS 96.6% | U251 CNS 92.2% | PC-3 prostate 93.8% | SK-MEL-5 melanoma 99.3% | UACC-62 melanoma 103% | LOX IMVI melanoma 105% | SK-MEL-28 melanoma 99.3% | SK-MEL-2 melanoma 93.2% | SN12C renal 107% | UO-31 renal 90.4% | TK-10 renal 97.8% | CAKI-1 renal 95.8% | A498 renal 101% | MOLT-4 leukemia 89.9%
